Reference: PubChem BioAssay AID488789 (Broad Institute, 2010)
Measured potencies and affinities stand elsewhere. Records with an inconclusive call do not appear. Activity calls are given as the source filed them.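 How the source made its calls: active means samples whose fitted half-maximal inhibition concentration is no more than ten times the top valid dose tested; inconclusive means flat response between -70 and -30, or invalid curve fit; inactive means flat within 30 of zero, potency above limit, or signal rising.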

Each molecule was assayed against Trypsin (Sus scrofa) (UniProt P00761) (assay: trypsin protease activity blockade – biochemical, quenched peptide fluorescence, cherry-pick, selectivity assay for Rce1 protease inhibitor project, dose response (AID 488789;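 further: more negative means stronger trypsin inhibition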)). Details: porcine trypsin, quenched peptide cleavage fluorescence; series mostly up to 10 µM.
Trypsin (Sus scrofa), sequence (P00761 whole entry, looked up): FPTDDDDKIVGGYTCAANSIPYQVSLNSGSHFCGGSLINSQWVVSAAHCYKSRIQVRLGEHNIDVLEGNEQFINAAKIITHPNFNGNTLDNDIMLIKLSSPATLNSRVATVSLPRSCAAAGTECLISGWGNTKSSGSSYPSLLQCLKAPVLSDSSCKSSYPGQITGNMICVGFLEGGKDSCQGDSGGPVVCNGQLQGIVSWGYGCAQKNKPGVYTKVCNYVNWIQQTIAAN
For CCN(CC)CCCN(Cc1cc2cc3c(cc2[nH]c1=O)OCO3)C(=S)NCCCN(C)C, the outcome was “inactive”.
O=C1NC2(C=Cc3c(ccc4ccccc34)O2)Oc2ccccc21 (stereo unspecified) was tested, and the outcome was “inactive”.
For OC(CNCCC1C=Nc2ccccc21)Cn1c2ccc(Cl)cc2c2cc(Cl)ccc21 (stereo unspecified), the outcome was “inactive”.
COC(C/C=C/[C@H](O)[C@@H](C)OCc1ccccc1)OC was tested, and the outcome was “inactive”.
For CS(=O)(=O)Nc1ccccc1C(=O)NCc1ccccc1Cl, the outcome was “inactive”.
For COc1ccc(N2CCN(C(=O)c3cc(-c4cccs4)nc4ccccc34)CC2)cc1, the outcome was “inactive”.
In the case of CNC(=S)N/N=C/c1cn(Cc2c(F)cccc2Cl)c2ccccc12, the outcome is reported as “inactive”.
With CCOC(=O)c1cc(-c2ccccc2)sc1NC(=O)C(C)Sc1nnnn1C (stereo unspecified) the outcome was “inactive”.
For CCSCCOC(=O)C1=C(C)NC(=O)NC1c1ccccc1 (stereo unspecified), the outcome was “inactive”.
COc1cc(OC)cc(-c2ncc3ccccn23)c1 was tested, and the outcome was “inactive”.
In the case of COc1ccc(Br)cc1C(=O)Nc1cc(C)cc(C)c1, the outcome is reported as “inactive”.
In the case of COc1ccccc1-n1c(-c2ccccc2)c[nH]c1=S, the outcome is reported as “inactive”.
In the case of CS(=O)(=O)Nc1ccccc1C(=O)NC1CC2CCC1C2 (stereo unspecified), the outcome is reported as “inactive”.
In the case of CCN(Cc1ccccc1)S(=O)(=O)c1ccc(C(=O)N(CCCN(C)C)c2nc3cc(C)cc(C)c3s2)cc1, the outcome is reported as “inactive”.
In the case of CC(=O)Oc1ccc(C(=O)Nc2ccc(S(=O)(=O)NCC3CCCO3)cc2)cc1 (stereo unspecified), the outcome is reported as “inactive”.
COc1ccccc1C1=NN(C2=NN=C(N)Cc3ncnn32)C(O)(C(F)(F)F)C1 (stereo unspecified) was tested, and the outcome was “inactive”.
With CC(C)c1ccc(/C=C2\SC(=S)N(CCC(=O)NCCCn3ccnc3)C2=O)cc1 the outcome was “inactive”.
With Cc1cc(NS(=O)(=O)c2ccccc2)c([N+](=O)[O-])cc1C the outcome was “inactive”.
O=C(O/N=C\c1ccc(N2CCCCC2)c([N+](=O)[O-])c1)c1cccc(C(F)(F)F)c1 was tested, and the outcome was “inactive”.
In the case of C/C=C(/C)C(=O)O[C@H]1[C@@H](O)c2c(ccc3ccc(=O)oc23)OC1(C)C, the outcome is reported as “inactive”.
In the case of CC1Oc2ccccc2C=C1/C=N/NC(=O)[C@@H](C)NC(=O)OC(C)(C)C (stereo partly specified), the outcome is reported as “inactive”.
